This passage reports Potency results from PubChem BioAssay AID489008 (National Center for Advancing Translational Sciences (NCATS), 2010).

Results filed as inconclusive are left out. Activity calls are given as the source filed them. The call rests on the fitted dose curve; in most records, active means well fitted inhibition curve with a large enough effect; inconclusive means small, poorly fitted or top-dose-only effect; inactive means flat fitted curve, though single readings scatter.
Potency means the concentration at half of the fitted maximal effect.

Chain of Ferritin light chain (Equus caballus) (P02791 2-175 limits assumed): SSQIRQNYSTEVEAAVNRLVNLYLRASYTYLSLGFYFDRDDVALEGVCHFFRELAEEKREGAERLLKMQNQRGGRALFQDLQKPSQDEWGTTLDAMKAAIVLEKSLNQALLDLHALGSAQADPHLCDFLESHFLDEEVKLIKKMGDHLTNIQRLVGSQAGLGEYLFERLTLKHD

This assay has as its target Ferritin light chain (Equus caballus) (UniProt P02791). Description: Confirmation Assay for Identification of Novel General Anesthetics. Further: nearly all actives have a fitted effect of over 40% in size. The settings on record: apoferritin 1-aminoanthracene fluorescence displacement. A digest of the protocol: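 Competitive displacement of profluorescent 1-aminoanthracene from 10 uM horse-spleen apoferritin in 50% saturated 1-AMA/PBS; 10 min RT, fluorescence Ex 380/Em 535. Normalized to free 1-AMA and complex; four-parameter Hill fit.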
Turning to `Fc1ccc(CNc2ccc(CNc3ncn[nH]3)cc2)cc1`, the Potency is 17.8 µM (active). Next, `O=C(CN1CCOCC1)Nc1ccc(C2CCCCC2)cc1`: 31.6 µM (active); `Nc1cc(C(F)(F)F)ccc1Nc1ccccc1`: 25.1 µM (active). With `CCN(CC)S(=O)(=O)c1ccc(C)c(C)c1`, the Potency was 22.4 µM (active). As to `Cc1ccc(NCc2ccccc2O)cc1`, the Potency is 14.1 µM (active).

In the case of `O=C(CCl)Nc1ccc(N2CCCCCC2)cc1`, the Potency was 15.8 µM (active). In the case of `COc1cccc(CNc2ccc(C)c(Cl)c2)c1`, the Potency is 11.2 µM (active). With `O=C(COC(=O)CC1CC2CCC1C2)NC(=O)NC1CCCC1` (stereo not drawn), the Potency was 15.8 µM (active).

As for `COc1ccccc1CC(=O)NC12CC3CC(CC(C3)C1)C2`, the Potency is 12.6 µM (active). For the compound `Cc1ccc(NC(=O)C2COc3ccccc3O2)cc1C` (stereo not drawn), the Potency is 17.8 µM (active). With `Oc1ccc(NCc2ccc(OCc3ccccc3Cl)cc2)cc1`, the Potency is 17.8 µM (active). Consider `N#CCc1ccc(Oc2ncc(C(F)(F)F)cc2Cl)cc1`, for which the Potency is 17.8 µM (active). With `Cc1cccc(NC(=O)N2CCCCCC2)c1`, the Potency is 11.2 µM (active). For the compound `Cc1ccc(CCC(=O)Nc2cc(Cl)ccc2Cl)o1`, the Potency is 7.94 µM (active).

As to `O=S(=O)(Nc1cnc2ccccc2c1)N1CCCCCC1`, the Potency was 28.2 µM (active).

Turning to `Cc1ccc(NC(=O)Cn2nc(-c3ccco3)ccc2=O)cc1Cl`, the Potency was 28.2 µM (active). Turning to `Cc1cccc(OCCC(=O)OCC(=O)N2CCc3ccccc32)c1`, the Potency is 10 µM (active). On to `CC1CCCCN1S(=O)(=O)Cc1ccccc1Cl` (stereo not drawn), for which the Potency is 14.1 µM (active). For the compound `O=C(NC1CCCCCC1)c1nnc(Cc2ccc(Cl)cc2)o1`, the Potency was 15.8 µM (active). As to `COc1cccc(C(=O)COC(=O)CCC(=O)c2ccccc2)c1`, the Potency is 7.94 µM (active). `Cc1ccc(S(=O)(=O)NCCc2ccccc2)cc1`: the Potency was 15.8 µM (active). As for `Cc1ccc(NC(=O)N2CCCCCC2)c(C)c1`, the Potency was 15.8 µM (active). With `O=C(NC1CCCCC1)C(=S)NCc1ccccc1`, the Potency was 15.8 µM (active). For `COc1cccc(NC(=O)N2CCCCCC2)c1` the value was 14.1 µM (active). Turning to `O=C(CSc1ccc(F)cc1)NC12CC3CC(CC(C3)C1)C2`, the Potency was 15.8 µM (active). With `O=C(CSc1nnnn1C1CCCCC1)Nc1nc2c(s1)CCCC2`, the Potency was 31.6 µM (active). For the compound `CC1CCCC(C)N1C(=O)COc1ccccc1F` (stereo not drawn), the Potency is 17.8 µM (active). In the case of `CCc1ccc(CNC(=O)Cn2nc(-c3ccccc3)ccc2=O)cc1`, the Potency is 10 µM (active).

For `O=C(CCSc1ccccc1)NC(=O)COC(=O)C1CCCCC1`, the Potency was 35.5 µM (active). As to `O=C(Nc1nccs1)c1csc2c1CCCC2`, the Potency is 8.91 µM (active). Next, `O=C(CSC(=S)N1CCCCC1)c1ccccc1`: 15.8 µM (active); `Cc1ccc(NCc2ccccc2)cc1`: 10 µM (active).

On to `Cc1ccc(NC(C)c2cc(Cl)ccc2O)cc1` (stereo not drawn), for which the Potency was 17.8 µM (active). As to `O=C(CNC(=O)c1ccco1)OCC(=O)c1ccc2c(c1)CCCC2`, the Potency is 31.6 µM (active). On to `Fc1ccc(NCc2ccccc2F)cc1Cl`, for which the Potency is 14.1 µM (active). For `Cc1ccc(NCc2ccccc2O)c(C)c1` the value was 12.6 µM (active).

Consider `Cc1ccc(O)c(NC(=O)CCC2CCCCC2)c1`, for which the Potency was 7.94 µM (active). As to `c1ccc(CCNc2nc3ccccc3s2)cc1`, the Potency was 10 µM (active).
